# Laboratory results from PubChem BioAssay AID1159580 (chemical genetic matrix, 2015).
# The whole screen tested about 5,500 compounds, of which about 2,000 (36%) were called active. Another 18% or so got no clear call; they are omitted. The list shows a part of the results. A number with no mark means an inactive call. Rule as the data show it: active = normalized growth mostly below about 0.91 (no sharp cut-off); inconclusive = no clear call, values can overlap the other calls; inactive = mostly above about 0.92.
# Test: chemical genetic growth profiling, strain panel (AID 1159580);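 also: tested at 20 µM; growth read once vehicle control cultures reached saturation at 30 °C; 1 = growth at the plate median or of vehicle wells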
# Conditions: S. cerevisiae deletion strains, growth OD
smiles,measurement,setting,value
COc1cc(C)c2c(=O)cc(-c3ccccc3)oc2c1,normalized growth,"locus YJL187C, strain SWE1 (second series), stronger effect = lower value",0.954
same,normalized growth,"locus YJL187C, strain SWE1, stronger effect = lower value",0.933
same,normalized growth,"locus YJR043C, strain POL32, stronger effect = lower value",1.03
same,normalized growth,"locus YJR066W, strain TOR1, stronger effect = lower value",0.814 (active)
same,normalized growth,"locus YKL009W, strain mrt4, stronger effect = lower value",0.954
same,normalized growth,"locus YKL068W, stronger effect = lower value",0.966
same,normalized growth,"locus YKL085W, strain MDH1 (second series), stronger effect = lower value",0.965
same,normalized growth,"locus YKL085W, strain MDH1, stronger effect = lower value",0.965
same,normalized growth,"locus YKL160W, strain elf1, stronger effect = lower value",0.884 (active)
same,normalized growth,"locus YKR001C, strain vps1, stronger effect = lower value",0.982
same,normalized growth,"locus YKR026C, strain gcn3, stronger effect = lower value",0.92 (active)
same,normalized growth,"locus YKR091W, strain srl3, stronger effect = lower value",0.934
same,normalized growth,"locus YLL001W, strain dnm1, stronger effect = lower value",0.932
same,normalized growth,"locus YLL026W, stronger effect = lower value",0.944
same,normalized growth,"locus YLL041C, strain sdh2, stronger effect = lower value",0.935
same,normalized growth,"locus YLR027C, strain aat2, stronger effect = lower value",0.917 (active)
same,normalized growth,"locus YLR039C, strain RIC1, stronger effect = lower value",1.08
same,normalized growth,"locus YLR058C, strain SHM2, stronger effect = lower value",0.975
same,normalized growth,"locus YLR102C, strain apc9, stronger effect = lower value",0.974
same,normalized growth,"locus YLR113W, strain HOG1, stronger effect = lower value",0.721 (active)
same,normalized growth,"locus YLR221C, strain rsa3, stronger effect = lower value",0.887 (active)
same,normalized growth,"locus YLR258W, strain gsy2, stronger effect = lower value",0.921
same,normalized growth,"locus YLR262C, strain YPT6 (second series), stronger effect = lower value",0.757 (active)
same,normalized growth,"locus YLR262C, strain YPT6, stronger effect = lower value",1.05
same,normalized growth,"locus YLR268W, strain sec22, stronger effect = lower value",0.958
same,normalized growth,"locus YLR320W, strain mms22, stronger effect = lower value",0.728 (active)
same,normalized growth,"locus YLR330W, strain CHS5, stronger effect = lower value",0.973
same,normalized growth,"locus YLR342W, strain FKS1 (second series), stronger effect = lower value",0.979
same,normalized growth,"locus YLR342W, strain FKS1, stronger effect = lower value",0.901 (active)
same,normalized growth,"locus YLR357W, strain rsc2, stronger effect = lower value",0.87
same,normalized growth,"locus YLR370C, strain arc18, stronger effect = lower value",0.945
same,normalized growth,"locus YLR371W, strain rom2, stronger effect = lower value",0.966
same,normalized growth,"locus YLR384C, strain iki3, stronger effect = lower value",0.925
same,normalized growth,"locus YLR418C, strain cdc73, stronger effect = lower value",0.843
same,normalized growth,"locus YML016C, strain PPZ1, stronger effect = lower value",0.972
same,normalized growth,"locus YML032C, strain rad52, stronger effect = lower value",0.968
same,normalized growth,"locus YML120C, strain ndi1, stronger effect = lower value",0.941
same,normalized growth,"locus YML124C, strain tub3, stronger effect = lower value",0.973
same,normalized growth,"locus YMR058W, strain fet3, stronger effect = lower value",0.917
same,normalized growth,"locus YMR078C, strain ctf18, stronger effect = lower value",0.952
same,normalized growth,"locus YMR125W, strain sto1, stronger effect = lower value",0.929
same,normalized growth,"locus YMR129W, stronger effect = lower value",0.937
same,normalized growth,"locus YMR205C, strain PFK2, stronger effect = lower value",0.791 (active)
same,normalized growth,"locus YMR223W, strain ubp8, stronger effect = lower value",0.967
same,normalized growth,"locus YMR231W, strain pep5, stronger effect = lower value",0.951
same,normalized growth,"locus YMR307W, strain GAS1, stronger effect = lower value",1.23
same,normalized growth,"locus YNL067W, strain RPL9B, stronger effect = lower value",0.964
same,normalized growth,"locus YNL071W, strain lat1, stronger effect = lower value",0.687 (active)
same,normalized growth,"locus YNL183C, strain NPR1, stronger effect = lower value",0.796 (active)
same,normalized growth,"locus YNL209W, strain ssb2, stronger effect = lower value",0.961
same,normalized growth,"locus YNL233W, strain BNI4, stronger effect = lower value",0.952
same,normalized growth,"locus YNL248C, strain rpa49, stronger effect = lower value",0.912
same,normalized growth,"locus YNL250W, strain rad50, stronger effect = lower value",0.953
same,normalized growth,"locus YNL271C, strain bni1, stronger effect = lower value",0.944
same,normalized growth,"locus YNL298W, strain CLA4, stronger effect = lower value",0.953
same,normalized growth,"locus YNL307C, strain MCK1, stronger effect = lower value",0.918
same,normalized growth,"locus YNL322C, strain KRE1 (second series), stronger effect = lower value",0.932
same,normalized growth,"locus YNR049C, strain mso1, stronger effect = lower value",0.924
same,normalized growth,"locus YNR052C, strain pop2, stronger effect = lower value",0.958
same,normalized growth,"locus YOL006C, strain TOP1, stronger effect = lower value",0.686
same,normalized growth,"locus YOL012C, strain htz1",1.23
same,normalized growth,"locus YOL147C, strain pex11, stronger effect = lower value",0.97
same,normalized growth,"locus YOR001W, strain rrp6, stronger effect = lower value",0.932
same,normalized growth,"locus YOR061W, strain CKA2, stronger effect = lower value",0.979
same,normalized growth,"locus YOR069W, strain VPS5, stronger effect = lower value",0.979
same,normalized growth,"locus YOR070C, strain gyp1, stronger effect = lower value",0.93
same,normalized growth,"locus YOR080W, strain dia2, stronger effect = lower value",0.943
same,normalized growth,"locus YOR083W, strain WHI5, stronger effect = lower value",0.907
same,normalized growth,"locus YOR106W, strain vam3, stronger effect = lower value",0.896
same,normalized growth,"locus YOR136W, strain idh2, stronger effect = lower value",0.972
same,normalized growth,"locus YOR144C, strain elg1, stronger effect = lower value",0.968
same,normalized growth,"locus YOR184W, strain ser1, stronger effect = lower value",0.866 (active)
same,normalized growth,"locus YOR231W, strain MKK1, stronger effect = lower value",0.857 (active)
same,normalized growth,"locus YOR265W, strain rbl2, stronger effect = lower value",0.922 (active)
same,normalized growth,"locus YOR270C, strain vph1, stronger effect = lower value",0.701 (active)
same,normalized growth,"locus YOR290C, strain snf2, stronger effect = lower value",0.82 (active)
same,normalized growth,"locus YOR316C, strain cot1, stronger effect = lower value",0.966
same,normalized growth,"locus YPL051W, strain arl3, stronger effect = lower value",0.904 (active)
same,normalized growth,"locus YPL078C, strain atp4, stronger effect = lower value",0.886 (active)
same,normalized growth,"locus YPL106C, strain sse1, stronger effect = lower value",0.852
same,normalized growth,"locus YPL240C, strain hsp82, stronger effect = lower value",0.934
same,normalized growth,"locus YPL256C, strain CLN2, stronger effect = lower value",0.872
same,normalized growth,"locus YPR119W, strain clb2, stronger effect = lower value",0.973
same,normalized growth,"locus YPR141C, strain kar3, stronger effect = lower value",0.954
same,normalized growth,"locus YPR163C, strain tif3, stronger effect = lower value",0.982
same,normalized growth,"locus YPR167C, strain met16, stronger effect = lower value",0.958
same,normalized growth,"strain wtn01, stronger effect = lower value",0.968
